Several values for one entry are separate records, joined by “and”; a condition that tells them apart may be missing. Identical values can stand only once. Where a structure was tested more than once in an assay, its records may differ in their call. Activity calls are given as the source filed them. How the source made its calls: active means hit-call score of the fitted dose curve at least 0.9, where 1 is the maximum; inconclusive means response in the unintended direction; inactive means score below 0.9.
Experiments:
[1] = target: rat CYP2A2, Cyp2a2 (gene 24895) (UniProt P15149); experiment: NVS_ADME_rCYP2A2: NovaScreen (NVS) CYP450-related Enzyme Activity (ADME) Assay for rat CYP2A2 (AID 2283116)
rat CYP2A2, Cyp2a2 (gene 24895), sequence (P15149 whole entry, looked up): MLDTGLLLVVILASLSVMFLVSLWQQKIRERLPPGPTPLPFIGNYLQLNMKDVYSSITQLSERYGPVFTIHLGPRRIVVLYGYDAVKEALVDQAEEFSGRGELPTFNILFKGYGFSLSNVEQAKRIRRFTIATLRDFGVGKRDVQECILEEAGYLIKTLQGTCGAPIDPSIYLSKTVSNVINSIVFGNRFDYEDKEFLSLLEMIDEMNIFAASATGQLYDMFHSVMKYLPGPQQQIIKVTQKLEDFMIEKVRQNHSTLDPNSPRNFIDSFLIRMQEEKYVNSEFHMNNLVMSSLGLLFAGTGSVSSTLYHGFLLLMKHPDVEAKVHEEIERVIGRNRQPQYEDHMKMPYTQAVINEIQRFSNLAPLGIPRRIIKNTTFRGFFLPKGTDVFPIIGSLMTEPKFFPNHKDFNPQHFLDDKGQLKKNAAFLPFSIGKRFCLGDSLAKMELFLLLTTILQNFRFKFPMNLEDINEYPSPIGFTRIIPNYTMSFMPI
Procedure: (§1) NVS_ADME_rCYP2A2 is a biochemical, single-readout assay that uses extracted gene-proteins in a cell-free assay. Measurements were taken 0.2 hour after chemical dosing in a 96-well plate.NVS_ADME_rCYP2A2 is one of one assay component(s) measured or calculated from the NVS_ADME_rCYP2A2 assay. It is designed to make measurements of enzyme activity, a form of enzyme reporter, as detected with fluorescence intensity signals by Fluorescence technology.Data from the assay component NVS_ADME_rCYP2A2 was analyzed into 1 assay endpoint. This assay endpoint, NVS_ADME_rCYP2A2, was analyzed in the positive analysis fitting direction relative to Acetonitrile as the negative control and baseline of activity. Using a type of enzyme reporter, loss-of-signal activity can be used to understand changes in the enzymatic activity as they relate to the gene Cyp2a2. Furthermore, this assay endpoint can be referred to as a primary readout, because this assay has produced multiple assay endpoints where this one serves a enzymatic activity function. To generalize the intended target to other relatable targets, this assay endpoint is annotated to the cyp intended target family, where the subfamily is xenobiotic metabolism.
Binding assays used specific radioligands (tritiated, iodinated) with non-radioactive competitive displacement ligands in agonist or antagonist protocols (as indicated) and various reference compounds and inhibitors to titrate specific binding to receptors and transporters. Most enzyme assays (CYPs, kinases, phosphatases, proteases, HDACs) used recombinant protein and specific substrates (fluorescence mostly, some colorimetric and radioactive) and inhibitors, followed by a biochemical separation of substrate and product. All assays for the biochemical HTS were initially run in duplicate at a single concentration (10 uM for CYP450 assays and 25 uM for all others). […]

[2] = target: rat CYP2C11, Cyp2c11 (gene 29277) (UniProt P08683); experiment: NVS_ADME_rCYP2C11: NovaScreen (NVS) CYP450-related Enzyme Activity (ADME) Assay for rat CYP2C11 (AID 2283118)
rat CYP2C11, Cyp2c11 (gene 29277), sequence (P08683 whole entry, looked up): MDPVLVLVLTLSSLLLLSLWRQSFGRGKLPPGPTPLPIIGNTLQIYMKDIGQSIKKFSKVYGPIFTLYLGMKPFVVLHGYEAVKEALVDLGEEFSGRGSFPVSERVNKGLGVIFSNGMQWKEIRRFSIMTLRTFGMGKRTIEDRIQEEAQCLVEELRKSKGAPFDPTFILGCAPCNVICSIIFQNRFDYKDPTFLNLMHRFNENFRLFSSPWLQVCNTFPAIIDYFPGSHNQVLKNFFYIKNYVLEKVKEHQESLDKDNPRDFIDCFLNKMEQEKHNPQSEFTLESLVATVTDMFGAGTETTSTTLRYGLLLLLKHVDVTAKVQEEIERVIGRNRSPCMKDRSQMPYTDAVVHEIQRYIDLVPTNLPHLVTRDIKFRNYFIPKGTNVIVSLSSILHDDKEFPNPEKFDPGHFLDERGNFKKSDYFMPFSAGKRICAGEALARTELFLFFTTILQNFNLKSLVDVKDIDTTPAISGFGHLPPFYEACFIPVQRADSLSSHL
In short: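 Screened first at 10 uM in duplicate, hits followed by concentration-response. Recombinant rat enzyme activity monitored by fluorescence 0.33 h post-dosing, normalised to acetonitrile negative control.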

[3] = tested on: rat CYP2C6, gene 293989; experiment: NVS_ADME_rCYP2C6: NovaScreen (NVS) CYP450-related Enzyme Activity (ADME) Assay for rat CYP2C6 (AID 2283120)
Procedure: as §1, with “NVS_ADME_rCYP2C6” for “NVS_ADME_rCYP2A2”, “1” for “0.2”, “plate.NVS_ADME_rCYP2C6” for “plate.NVS_ADME_rCYP2A2”, “NVS_ADME_rCYP2C6,” for “NVS_ADME_rCYP2A2,”, “Cyp2c6v1.” for “Cyp2a2.”, “metabolism. […]” for “metabolism.”

[4] = tested on: rat CYP3A1, gene 25642; experiment: NVS_ADME_rCYP3A1: NovaScreen (NVS) CYP450-related Enzyme Activity (ADME) Assay for rat CYP3A1 (AID 2283126)
In short: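 Compounds went first at 10 uM duplicate, then to series with 20 uM maximum. Fluorescence from substrate turnover by the recombinant enzyme was measured 0.5 h post-dosing, inhibition scored against acetonitrile vehicle.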

[5] = target: rat CYP3A2, Cyp3a2 (gene 266682) (UniProt P05183); experiment: NVS_ADME_rCYP3A2: NovaScreen (NVS) CYP450-related Enzyme Activity (ADME) Assay for rat CYP3A2 (AID 2283128)
rat CYP3A2, Cyp3a2 (gene 266682), sequence (P05183 whole entry, looked up): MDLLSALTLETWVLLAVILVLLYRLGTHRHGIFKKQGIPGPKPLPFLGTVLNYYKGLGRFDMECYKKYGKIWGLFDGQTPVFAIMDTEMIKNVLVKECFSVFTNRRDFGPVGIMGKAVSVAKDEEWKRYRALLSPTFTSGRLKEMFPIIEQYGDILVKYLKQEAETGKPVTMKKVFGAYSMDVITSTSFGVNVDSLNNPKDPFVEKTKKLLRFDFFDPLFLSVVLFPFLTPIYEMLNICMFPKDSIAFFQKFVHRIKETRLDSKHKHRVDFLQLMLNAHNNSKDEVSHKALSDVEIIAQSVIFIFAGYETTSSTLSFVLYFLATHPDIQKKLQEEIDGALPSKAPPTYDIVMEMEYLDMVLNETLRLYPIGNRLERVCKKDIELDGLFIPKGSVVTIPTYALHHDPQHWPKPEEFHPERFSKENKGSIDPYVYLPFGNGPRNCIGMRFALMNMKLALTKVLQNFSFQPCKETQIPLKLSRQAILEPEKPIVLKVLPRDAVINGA
In short: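 Fluorescence readout of extracted rat CYP3A2 activity 0.5 h post-dose, acetonitrile as negative control. Single-point testing in duplicate at 10 uM, followed by concentration series to a 20 uM maximum for actives.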

Structure (SMILES)	AC50 [1]	outcome [1]	AC50 [2]	AC50 [3]	AC50 [4]	AC50 [5]
CCN(CC)CCOc1ccc(C(=C(Cl)c2ccccc2)c2ccccc2)cc1	3.22 µM (active) and 5.8 µM (active)	inactive	6.05 µM (active) and 5 µM (active) and 325 nM (active)	4.06 µM (active) and 3.54 µM (active) and 4.76 µM (active)	6.26 µM (active)	–
CC(=O)O[C@]1(C(C)=O)CC[C@H]2[C@@H]3C=C(Cl)C4=CC(=O)[C@@H]5C[C@@H]5[C@]4(C)[C@H]3CC[C@@]21C	832 nM (active) and 2.03 µM (active) and 1.28 µM (active)	–	–	–	1.2 µM (active)	1.42 µM (active)

Source: PubChem BioAssay (EPA / NIEHS)
